In the library only some 3.5% were active in any assay of this set; here they are far more common.
FBW7 activator: activators of human E3 ligase FBW7; AID 1259310; actives 0.13% (n = 650,000); normalized activity (activation), % at 26.1 µM; AlphaScreen FBW7–phospho-cyclin E peptide binding, activator screen; Q969H0; in the data active = normalized activity above about 1.9%;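 also: purified mutant Fbw7 with reduced substrate affinity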
MITF inh: inhibitors of human MITF | AlphaScreen MITF homodimerization, bead proximity signal | inhibition, % at 2.6 µM | actives 0.91% (n = 650,000); in the data active = inhibition above about 50%
TEAD-YAP block: TEAD-YAP interaction inhibition. HEK-TIYL cells, TEAD-Gal4/YAP UAS-luciferase luminescence. inhibition, % at 9.12 µM. actives 1.4% (n = 640,000). AID 1259422; in the data active = inhibition above about 32%
GPR151 activ: human GPR151 activation; PathHunter beta-arrestin GPR151 cells, luminescence; actives 1% (n = 650,000); activation, % at 11.2 µM; Q8TDV0; in the data active = activation above about 4.9%
Target sequence (Q8TDV0 whole entry, looked up): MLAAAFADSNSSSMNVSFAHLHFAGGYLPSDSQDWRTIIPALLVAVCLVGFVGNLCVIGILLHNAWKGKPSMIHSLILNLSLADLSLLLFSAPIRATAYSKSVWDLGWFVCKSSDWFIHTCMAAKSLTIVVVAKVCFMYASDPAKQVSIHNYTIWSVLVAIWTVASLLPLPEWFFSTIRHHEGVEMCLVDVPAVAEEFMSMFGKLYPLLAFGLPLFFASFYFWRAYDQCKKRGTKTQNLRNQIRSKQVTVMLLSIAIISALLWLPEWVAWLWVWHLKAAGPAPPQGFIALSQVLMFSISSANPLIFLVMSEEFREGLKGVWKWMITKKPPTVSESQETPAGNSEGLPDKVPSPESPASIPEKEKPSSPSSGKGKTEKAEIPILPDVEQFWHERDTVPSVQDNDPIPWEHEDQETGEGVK
Of the large screens only hits and unclear results are named; the others gave an inactive call; ! = not active in a repeat.

N#CS/C=C/C(=O)c1ccccc1	TEAD-YAP block 52
CCCC(=O)Nc1oc2c(C)cccc2c(=O)c1-c1ccc2c(c1)OCO2	none
c1ccc(OCCNc2nc(Nc3ccncn3)nc3nc[nH]c23)cc1	FBW7 activator 32.8
Nc1ccc(/C=C/c2nc3ccccc3o2)cc1	TEAD-YAP block 45
CCOC(=O)c1ccc(OCC2c3cc(OC)c(OC)cc3CCN2C(=O)c2ccc(OCC)c(OCC)c2)cc1 (stereo not given)	none
COc1cccc(C2(CC(=O)N3CCOCC3)CC(=O)N(CCN(C)C)C2=O)c1 (stereo not given)	FBW7 activator 2.0
COc1ccc(-c2nc(-c3ccncc3)no2)cc1	none
CCN1CCN(C(=O)c2cc(C(C)C)n(-c3nc4ccccc4s3)n2)CC1	TEAD-YAP block 81
COc1ccc(C(=O)N/N=C/c2ccc(C(C)C)cc2)cc1	none
COc1cc(/C=N/NC(=O)C(=O)N2CCCCC2)ccc1O	none
Cc1cc(C)nc(N/N=C/c2ccc(C(C)(C)C)cc2)n1	none
COCCN(C)C(=O)CCc1nnc(Cc2ccc(-c3ccccc3)cc2)o1	none
COc1ccc(S(=O)(=O)Nc2cc3c(cc2C(C)=O)OCO3)cc1	TEAD-YAP block 38
COc1ccc(Nc2c(-c3ccccc3)c(=O)c2=O)cc1Cl	MITF inh 99, TEAD-YAP block 55
COc1cc(C)c(/C=C2/C(=O)NC(=O)N(Cc3ccco3)C2=O)cc1C(C)C	MITF inh 69
CCOC(=O)c1cnc2c(OC)cccc2c1NCCOC	TEAD-YAP block 42
CC(C)CN1C(=O)C(=O)N(CC(=O)NC2CCCc3ccccc32)C1=O (stereo not given)	none
Clc1ccccc1CNCC1CCC(CNCc2ccccc2Cl)CC1 (stereo not given)	none (no result: TEAD-YAP block)
Cn1c(SCC(=O)NC(=O)Nc2ccc3c(c2)OCCO3)nnc1C(F)(F)F	none
O=S(=O)(Nc1ccc(Cc2ccncc2)cc1)c1ccc(Cl)cc1	TEAD-YAP block 38.0
CCOC(=O)C1=C(N)n2c(s/c(=C\c3ccc(OC)c(OC)c3)c2=O)=C(C#N)C1c1ccc(OC)c(OC)c1 (stereo not given)	TEAD-YAP block 59.2
CCOc1cc(S(=O)(=O)NC2CC(C)(C)NC(C)(C)C2)c(C)cc1C	none
Cc1cc(C)cc(C(=O)O/N=C(\N)c2ccc([N+](=O)[O-])cc2)c1	none
Cc1ncn(-c2ccc(Nc3cc(-c4nocc4-c4c(C)n[nH]c4C)ccn3)cc2)n1	TEAD-YAP block 47.9
Cc1nc2sccn2c1-c1csc(Nc2ccc(Br)cc2)n1	TEAD-YAP block 49
COc1ccc(C)cc1NC(=O)CSc1nnc(C)c(C)n1	none
COc1cccc(NC(=O)c2ccc3c(c2[N+](=O)[O-])C(=O)c2ccccc2C3=O)c1	none
O=C(NC(NC1CCS(=O)(=O)C1)C(Cl)(Cl)Cl)c1cccc2ccccc12 (stereo not given)	none
NC1=C/C(=N\S(=O)(=O)c2ccccc2)c2ccccc2C1=O	TEAD-YAP block 95.8
COC(=O)COc1cc(C)cc2oc(=O)c(Cc3ccccc3)c(C)c12	none
CCCCN(C)C(=O)CSc1nc2ccccc2c(=O)n1CC1CCC(C(=O)NCCc2ccccc2)CC1 (stereo not given)	FBW7 activator 1.9
COc1ccc(C(=O)Nn2c(SCc3ccc(F)cc3)nc3ccccc3c2=O)cc1	TEAD-YAP block 52
O=C(Cn1c(=O)c(C(F)(F)F)nc2ccccc21)N1CCOCC1	none
CC(=O)c1cccc(-c2nc(NCc3nc4ccccc4[nH]3)c3ncn(-c4ccsc4)c3n2)c1	TEAD-YAP block 69
CCc1ccc(OCC(=O)Nc2nccs2)c(Br)c1	TEAD-YAP block 95.0
Cc1ccc(S(=O)(=O)N2CCN(c3nnnn3-c3ccccc3)CC2)cc1Cl	FBW7 activator 2.2
COc1ccc(C2=NN(C(C)=O)C(c3ccccc3F)C2)cc1 (stereo not given)	none
O=C1CCCN1CCCNc1nc(NCCCN2CCCC2=O)c2ncn(-c3ccccc3)c2n1	none
O=C1CCC(N2CCC[C@H]2CO)CCN1Cc1cc2c(cc1Cl)OCO2 (stereo not given in full)	none
Cc1ccc(Nc2nc3ccc(C)cc3n3nnnc23)c(Cl)c1	none
CCCCCc1ccc(-c2ccc(C(=O)Oc3ccc(CC)cc3)cc2)nc1	none
CCOc1ccc2nc(NC(=O)c3ccc(S(=O)(=O)N4CCCCC4)cc3)sc2c1	none
c1nc(NCC2CCCO2)c2sc3nc(N4CCOCC4)c4c(c3c2n1)CCCC4 (stereo not given)	none
COc1ccc(CCNC(=O)NC2CC(=O)N(c3cccc(F)c3)C2)cc1 (stereo not given)	none
CC(=O)C/C(C)=N/NC(=O)C(C)Oc1ccc(Cl)cc1C (stereo not given)	none
COc1ccc(C)cc1NC(=O)c1cnc(N2CCN(c3ncccn3)CC2)c2ccccc12	none
COC(=O)C(CC(C)C)Oc1ccc2c(C)cc(=O)oc2c1 (stereo not given)	none
CC(C)c1cc(=O)[nH]c(-n2nc(C3CC3)cc2NC(=O)C(C)(C)C)n1	TEAD-YAP block 57
Cc1cc(/C=C2\C(=O)NC(=O)N(Cc3ccco3)C2=O)c(C)n1C1CC1	MITF inh 62
